Activity change, negative = inhibition data for 52 compounds are collected here from PubChem BioAssay AID1259416 (Broad Institute, 2018).

The campaign covered roughly 69,000 compounds. About 2,600 (3.8%) were called active. Rule as the data show it: active = activity change below about -70% (passing the limit was not always enough); inconclusive = no clear call, values can overlap the other calls. What follows is part of a selection rich in actives, with near analogues and random picks from the rest.

A short description of this assay: inhibitors of Toxoplasma growth in IFN-γ-primed hosts – cell-based, primary screen (AID 1259416).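 Also: host cells are HeLa cells infected with Toxoplasma gondii.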 The note with it: Toxoplasma gondii growth in IFN-gamma-treated host cells; active compounds read low; concentration not given here.
As to `COc1ccc(C)cc1NC(=O)C(=O)NCCc1sc(-c2ccc(F)cc2)nc1C`, the activity change, negative = inhibition is 0.139% (inactive).
Consider `CCN(CC)c1ncnc2c1cnn2CC(=O)NCc1ccccc1`, for which the activity change, negative = inhibition was -95.8% (active).
Take `Cc1nc(CN2CCCn3nnc(COC(C)C)c3C2)cs1`: the activity change, negative = inhibition was 9.42% (inactive).
Consider `Brc1ccc(CSc2cccc3cccnc23)cc1`, for which the activity change, negative = inhibition is -110% (active).
In the case of `O=C(CC1Nc2c3ccccc3nc(=S)n2C1=O)N1CCN(c2ccc(Cl)cc2)CC1` (configuration not stated) it was -16.2% (inactive); in that of `C[C@@H]1CCCCO[C@H](CN(C)Cc2ccc3c(c2)OCO3)[C@H](C)CN([C@@H](C)CO)C(=O)c2cc(NS(=O)(=O)c3cn(C)cn3)ccc2O1`, 11.5% (inactive).
On to `Cc1nc(N2CCCC2)nc2c1CCN(C(=O)Nc1ccccc1F)CC2`, for which the activity change, negative = inhibition is -2.86% (inactive).
The value for `CN(C)C(=O)CN1CC2CN(Cc3ccncc3)CCC2(c2ccccc2)C1` (configuration not stated) was -2.67% (inactive); that for `O=C(c1cnccn1)N1CCC2(CC(=O)N(c3cccc(F)c3)C2)C1` (configuration not stated) was -1.06% (inactive); that for `COc1ccc(-c2nc(Cn3nnc(C(=O)Nc4ccccc4C)c3C)c(C)o2)c(OC)c1` was 32.4% (inactive).
Turning to `COc1ccc(-c2nc3c(s2)CN(S(=O)(=O)c2ccc(C)cc2C)CC3)cc1OC`, the activity change, negative = inhibition is -101% (active).
As to `Cc1ccccc1C(=O)NCCc1csc(-c2ccc(F)cc2)n1`, the activity change, negative = inhibition was -18% (inactive).
Turning to `CC(=O)N1CCCCN2[C@H](CO)[C@H](c3ccc(-c4ccccc4)cc3)[C@@H]2C1`, the activity change, negative = inhibition was 12.2% (inactive).
Take `COc1cc2c(cc1CNCC(=O)Nc1ccc(C)cc1C)OCCO2`: the activity change, negative = inhibition was -7.55% (inactive).
In the case of `c1ccc2c(-c3noc4c3CN(CC3CCCO3)CC4)cccc2c1` (configuration not stated), the activity change, negative = inhibition was -4.04% (inactive).
Regarding `Clc1cccnc1-c1cccc2[nH]ccc12`, the activity change, negative = inhibition is 9.34% (inactive).
`CCC(C(=O)OC)N1CCOc2c(O)cc(-c3ccc(C)s3)cc2C1` (configuration not stated): the activity change, negative = inhibition is -5% (inactive).
`O=C(CCn1nnc2ccccc21)N1CCCC(c2ccn[nH]2)C1` (configuration not stated): the activity change, negative = inhibition is 2.46% (inactive).
With `COCCN1CC[C@@H]2C[C@@H](C(=O)N3CCCCO3)O[C@@H]2C1`, the activity change, negative = inhibition was -6.09% (inactive).
As for `COc1ccc(-c2nc(Nc3ccc(C(C)C)cc3)c3ccccc3n2)cc1`, the activity change, negative = inhibition is -22% (inactive).
Consider `COc1cc(NC(=O)Nc2cccc(CNC(=O)O[C@H]3CCOC3)c2)ccc1-c1cnco1`, for which the activity change, negative = inhibition is -72.9% (active).
In the case of `OCCn1c(-c2ccc(-c3ccn[nH]3)cc2)nc2ccccc21`, the activity change, negative = inhibition is 92.2% (inactive).
As for `CCS(=O)(=O)N1CC2(CN(C(=O)c3ccc(F)cc3)[C@@H](CO)c3c2c2ccc(OC)cc2n3C)C1`, the activity change, negative = inhibition was 62.5% (inactive).
`Cn1c(SCc2csc(C3CCCCC3)n2)nc2ccccc2c1=O`: the activity change, negative = inhibition was -80.1% (active).
The value for `Nc1cc(N2C[C@H]3CC=CC[C@H]3C2)nc(N2CCOCC2)n1` was 14.9% (inactive); that for `O=C(NC1CC1)c1cc2n(n1)CCN(C(=O)CCn1nnc3ccccc31)C2` was -45.8% (inactive).
In the case of `Cc1ccc(C2c3[nH]c4ccccc4c3CCN2C(=O)c2cccc(C)c2)cc1` (configuration not stated) it was 226% (inactive); in that of `COc1cccc(OCC(=O)NCCc2sc(-c3cccc(F)c3)nc2C)c1`, 11.4% (inactive).
Regarding `CC(=O)N1C[C@@H]2[C@H](c3ccccc31)[C@H](CO)N2Cc1ccc(Cl)cc1`, the activity change, negative = inhibition is 2.64% (inactive).
For `Cc1ccc(CC(=O)c2cccnc2)cc1`, the activity change, negative = inhibition is 14% (inactive).
For `O=C1NCC(CN2CCOc3c(O)cc(-c4csc5ccccc45)cc3C2)O1` (configuration not stated), the activity change, negative = inhibition is -76.2% (active).
Turning to `Cc1ccc(C2(O)CCN(C(=O)c3noc(C)c3CO)CC2)nc1`, the activity change, negative = inhibition was -2.58% (inactive).
Consider `COc1cccc(-c2nc(C)c(-c3ccc(SCc4ccccc4)nn3)s2)c1`, for which the activity change, negative = inhibition was -15.2% (inactive).
The value for `C/C(=N/N1CCN(Cc2cccc3ccccc23)CC1)c1cccnc1` was -96% (active).
In the case of `COC(=O)c1cc2n(n1)CCCN(C(=O)COc1ncnc3ccccc13)C2`, the activity change, negative = inhibition was 2.6% (inactive).
As to `Cc1noc2nc(C3CCCN(C(=O)CCc4ccccc4)C3)cc(C(F)F)c12` (configuration not stated), the activity change, negative = inhibition was -93.3% (active).
Take `COC(=O)c1ccc(-c2noc(-c3c(O)c4ccccc4[nH]c3=O)n2)cc1`: the activity change, negative = inhibition is 21.8% (inactive).
For `Cc1nc2c(c(=O)[nH]1)CCN(C(=O)c1c(-c3ccccc3Cl)noc1C)C2`, the activity change, negative = inhibition was 11.4% (inactive).
On to `COc1cccc(-c2cccc3[nH]ccc23)n1`, for which the activity change, negative = inhibition was 35.3% (inactive).
The value for `O=S(=O)(NC[C@H]1[C@H](c2ccccc2)[C@H](CO)N1CC1CC1)c1ccccc1` was 14.7% (inactive); that for `Clc1ccc(Cn2ncc3c(NCc4cccnc4)ncnc32)cc1` was -81.5% (active); that for `Cc1nc(-c2ccc(F)cc2)sc1-c1ccc(SCc2ccc(Br)cc2)nn1` was -0.254% (inactive).
The value for `Cc1nc2c(c(N3CCN(C(=O)c4ccccc4F)CC3)n1)CN(Cc1ccccc1)CC2` was -27.3% (inactive); that for `O=C(Nc1ccc(F)cc1F)N1CCCN(CCOc2ccccc2)CC1` was 8.95% (inactive).
For `COCC1CN(c2ccc(C)nn2)Cc2cnn(C)c21` (configuration not stated), the activity change, negative = inhibition was -0.315% (inactive).
On to `c1ccc2ncc(-c3ccncn3)cc2c1`, for which the activity change, negative = inhibition was 1.85% (inactive).
Consider `Cc1ccc2oc(=O)n(CCC(=O)N3[C@@H]4CC[C@H]3CNC(=O)C4)c2c1`, for which the activity change, negative = inhibition is -11.3% (inactive).
In the case of `CCC(NC(=O)CCn1c(C)cc2ccccc21)c1cccnc1` (configuration not stated) it was 0.306% (inactive); in that of `COc1cccc(-c2nc3c(s2)CN(C(=O)Nc2ccc(C)c(F)c2)CC3)c1`, -89.9% (active); in that of `COc1cc(CCC(C)NC(=O)c2ccc(C)cc2)ccc1OC(=O)c1ccc(C)cc1` (configuration not stated), -12.5% (inactive).
In the case of `Cc1cccc(C)c1NC(=O)c1nnn(Cc2nc(-c3ccccc3)oc2C)c1C` it was -62.3% (inactive).
For `CCc1cc(CN2CCCC2c2nc3ccc(C)cc3[nH]2)on1` (configuration not stated), the activity change, negative = inhibition is 9.45% (inactive).
